Structures are written as SMILES. Out of some 6,200 compounds screened, about 2,900 (47%) were called active. No stated cut-off is given here; in the data, active means inhibition above about 50%; inactive means the rest. So high a share suggests a set chosen from earlier hits. Some of the results follow.

A short description of the assay: Mycobacterium tuberculosis growth inhibition, primary screen (AID 1259343). The following applies: inhibition: at 10 µM, stronger effect = higher value; outcome: 10 uM.
On to `Cc1ccc(/C=C/S(=O)(=O)N2CC(C(N)=O)c3ccccc32)cc1` (centres undefined), for which the inhibition is -0.07% (inactive).

`CN=c1scc(-c2ccccc2)n1N=Cc1cccc(C(F)(F)F)c1`: the inhibition was 1.23% (inactive). Then `CN(Cc1ccccc1O)C(=O)C1CCN(c2ccc(Cl)cn2)CC1`, with 35.1% (inactive); and `CC(C)(C)OC(=O)NCC1CCCCN1C(=O)c1cc(-c2ccccc2F)on1` (centres undefined), with 14% (inactive); and `COCc1ccc(CN2CCC(C(=O)Nc3ccc(Oc4ccccc4F)cc3)CC2)o1`, with “inactive”. For the compound `COc1ccc(Nc2ncc([N+](=O)[O-])cc2[N+](=O)[O-])cc1`, the inhibition entry is “inactive”.

Consider `Fc1ccc(-n2cc(-c3ccnc(NCc4ccco4)n3)cn2)cc1`, for which the inhibition is 18.7% (inactive). For the compound `COc1ccc(-c2noc(CN3CCC(O)(c4cccc(C(F)(F)F)c4)CC3)n2)cc1`, the inhibition was 56.9% (active). As to `O=[N+]([O-])c1ccc(NS(=O)(=O)Cc2ccccc2)cc1`, the inhibition is 73.9% (active). Consider `CC1CCC2(CC1)Oc1ccccc1C1CC(c3ccccc3)=NN12` (centres undefined), for which the inhibition is 55.7% (active). `COc1cccc(C=CC(=O)c2ccc(Cl)c(Cl)c2)c1OC`: the inhibition is 44.5% (inactive).

On to `CC(c1ccc(F)cc1)N(C)C(=O)CN1CC(O)CC1c1cc(F)ccc1F` (centres undefined), for which the inhibition is 84% (active). The figure for `C=CCN=c1scc(-c2ccco2)n1N=Cc1cc(OC)ccc1O` is 16% (inactive); for `Cc1cccc(NC(=O)c2cc(Oc3ccc([N+](=O)[O-])cc3F)n(C)n2)c1` it is 35.6% (inactive).

For the compound `CCNc1nc(=S)[nH]c2ccccc12`, the inhibition was -44.3% (inactive). The figure for `CC(C)c1cc(C(=O)N2CCCC(C(=O)c3ccc4ccccc4c3)C2)on1` (centres undefined) is 15.6% (inactive); for `CCOC(=O)c1ccc(NC(=O)CN2CCOC(C)C2)cc1` (centres undefined) it is 92% (active). Then `BrC12CC3CC(C1)CC(c1nnc(-c4ccco4)o1)(C3)C2`, with 23.4% (inactive). The figure for `CCCCCCCCN1C(=O)CC(=O)NC1=S` is 27.6% (inactive); for `CCc1ccc(S(=O)(=O)c2cnc3ccc(C)cc3c2N2CCC3(CC2)OCCO3)cc1` it is 67.2% (active).

With `O=C(O)COc1ccc2cc(Br)ccc2c1`, the inhibition is 78.5% (active).

As for `Cc1ccc(NS(=O)(=O)c2cccc(C(F)(F)F)c2)c([N+](=O)[O-])c1`, the inhibition was 77.1% (active). Then `COC(=O)c1ccc(COc2ccc(C3C4=C(Nc5nnnn53)C(C(C)(C)C)CCC4)cc2)cc1` (centres undefined), with 88.6% (active).

With `N#CCSc1nnnn1-c1ccc(O)cc1`, the inhibition was -12.8% (inactive). The figure for `O=C(NCC(=O)N1CCN(Cc2ccc(OC(F)(F)F)cc2)CC1)c1ccco1` is 94.3% (active). In the case of `Cc1nc(NCc2ccco2)c2c3c(sc2n1)CCCC3`, the inhibition was 59.1% (active). `N#CC(=CC=Cc1ccc([N+](=O)[O-])o1)c1nc2ccccc2[nH]1`: the inhibition is 101% (active).

For `Cc1cccc(-n2ncc3c(=O)[nH]c(-n4nc(C)cc4N)nc32)c1`, the inhibition is 102% (active).

Turning to `Nc1ccc(Cl)c(Cl)c1`, the inhibition is 85.7% (active). The figure for `Cc1cc(=O)[nH]c(-n2nc(C)cc2NC(=O)c2ccco2)n1` is 101% (active). `O=C(NCCc1ccccc1Cl)c1cccc2ccnn12`: the inhibition was 44.4% (inactive). For `O=C(Nc1ccc(F)cc1F)N1CCC(Cc2ccc(C(F)(F)F)cc2)CC1`, the inhibition is 62.3% (active). Regarding `CCCCOc1cccc2c1CCN(CC)C2=O`, the inhibition is -1.17% (inactive). Then `O=C(NCC1CCCO1)C12CC3CC(CC(C3)C1)C2` (centres undefined), with 81.2% (active).

With `CNC(=O)C(C#N)C(=O)c1sc(-c2ccc(Cl)s2)nc1C` (centres undefined), the inhibition was 54.5% (active). Consider `c1ccc(OCc2noc(COc3ccc4ncccc4c3)n2)cc1`, for which the inhibition is 64.9% (active). Then `O=C(COc1cccc(F)c1)N1CCC(c2ccc(O)cc2)CC1`, with 39.3% (inactive). The figure for `Cc1ccc(Cc2nsc(N3CCN(c4cccc(C(F)(F)F)c4)CC3)n2)cc1` is 24.1% (inactive); for `COc1ccc(Br)cc1S(=O)(=O)Oc1ccc2ccccc2c1` it is 95.9% (active).

`C=CC[C@@H]1CC=C[C@@H](C)N1C(=O)c1cc(COc2ccc3sc(C)nc3c2)on1`: the inhibition is -45.8% (inactive).

With `COc1ccc(NC2CC(O)C(CO)O2)cc1` (centres undefined), the inhibition result was “inactive”. The figure for `N/C(=N/O)c1cncc(OCC(F)(F)F)n1` is 92% (active); for `CN(Cc1ccccc1)c1ncnc(Oc2ccc3c(c2)OCO3)c1N` it is 28% (inactive); for `N=C1SCC(=O)N1c1ncc(Cc2ccccc2)s1` it is 102% (active). The figure for `c1ccc(CC(Cc2ccccc2)=NNc2nncc3ccccc23)cc1` is 9.04% (inactive); for `OCC1(Cc2ccccc2F)CCCN(c2noc(-c3ccccc3)n2)C1` (centres undefined) it is 17.3% (inactive). The figure for `O=C(COc1cccc(Cl)c1)N1CCC(CCc2ccc3c(c2)OCO3)CC1` is 43.2% (inactive); for `O=C(COCC(F)(F)F)Nc1ccc2c(c1)C(=O)CCC2` it is 81.5% (active); for `CC1CCN(CC(=O)Nc2ccc([N+](=O)[O-])cc2)CC1` it is 8.26% (inactive).

`CC(NC(=O)c1ccc([N+](=O)[O-])o1)C1CC2CCC1C2` (centres undefined): the inhibition was 101% (active). The figure for `CC(=O)N[C@H]1CCN(CC(=O)Nc2ccc(Cl)c(C)c2)C1` is 33.5% (inactive); for `c1cnc2c(c1)ccc1cccnc12` it is 95.2% (active). The figure for `Nc1ncc([N+](=O)[O-])c(Sc2nc3ccccc3s2)n1` is -52.4% (inactive); for `CCCc1cc(=O)[nH]c(SCCOc2ccc(OCC)cc2)n1` it is -6.11% (inactive).

As for `O=c1c(Br)cccc(Br)c1O`, the inhibition is 99.7% (active).

In the case of `CN(Cc1cc(Br)ccc1F)C(=O)NCc1ccco1`, the inhibition was -23.8% (inactive). The figure for `Cc1ccc(Cn2ncc3cc(Br)cnc32)cc1` is 97% (active); for `Cc1ccc(-c2ccc(=O)n(Cc3ccccc3F)n2)cc1` it is 28.8% (inactive). The figure for `COc1ccccc1C(=O)Nc1nnc(CC(C)C)s1` is 21.6% (inactive). The figure for `O=[N+]([O-])c1cnc(Nc2ccc(Cl)cc2)c([N+](=O)[O-])c1` is 58.3% (active); for `[O-]/[N+](Cc1ccccc1)=N/OCc1ccccc1` it is 83.2% (active); for `CS(=O)(=O)c1nc(-c2ccc(F)cc2)cc(C(F)(F)F)n1` it is 101% (active).

Turning to `NC(=NS(=O)(=O)c1ccc(Cl)cc1)c1ccc(Cl)cc1`, the inhibition is 15.6% (inactive). Consider `CCc1ccc(-c2nc(C)c(C(=O)Nc3ccc(OC)nc3)s2)cc1`, for which the inhibition was 42.7% (inactive). Then `O=C(c1cc(COc2cccc(C(F)(F)F)c2)on1)N1CCC(c2ccncc2)CC1`, with 64.9% (active); and `Cc1cccc(N/C=c2\c(C)c(C#N)c3nc4ccccc4n3c2=O)c1`, with -34.9% (inactive); and `CC(NC(=O)c1cc(Cl)ccc1NS(C)(=O)=O)c1ccc2c(c1)OCO2` (centres undefined), with 7.73% (inactive). Then `CCCCCCSC1=C(C#N)C2(CCCC2)C(C#N)C(=O)N1` (centres undefined), with “inactive”; and `O=C(O)C1C2C=CC(O2)C1C(=O)NCc1ccccc1Cl` (centres undefined), with 23.3% (inactive); and `CC(C)c1ccc2c(c1)CCC1C(C)(C(N)=O)CCCC21C` (centres undefined), with 64.3% (active). The figure for `CCCCn1c(=O)[nH]c(=O)c2c1nc(COC(=O)C1CC1)n2C` is 12.4% (inactive); for `CC(C)c1ccc(-n2[nH]nnc2=S)cc1` it is 70.6% (active).

With `Cc1[nH]c2ccccc2c1N=Nc1ccc(SC(F)F)cc1`, the inhibition was 58.3% (active). Then `S=c1oc(-c2cccc(Cl)c2)nn1CN1CCC(c2nnc3ccccn23)CC1`, with 22.7% (inactive). The figure for `CC1CCCCC1NC(=O)Cn1ccc(C(F)(F)F)n1` (centres undefined) is 94.9% (active). Then `CC1c2cccn2CCN1Cc1csc(Nc2ccccc2)n1` (centres undefined), with 20.8% (inactive); and `c1ccc(C(Cn2cncn2)NCc2cccs2)cc1` (centres undefined), with -11.6% (inactive).

Consider `Brc1ccc(NCc2cccs2)cc1`, for which the inhibition was 6.27% (inactive). The figure for `Cc1c(C(=O)N2CCC(C(N)=O)CC2)nnn1-c1nc(-c2ccccc2)cs1` is 20.4% (inactive). Then `Fc1ccc(-c2csc(SCc3nnc(-c4ccc(F)cc4)o3)n2)cc1`, with 69.3% (active); and `CC(NC(=O)c1ccc(-c2cccc(Cl)c2)s1)C(C)(C)C` (centres undefined), with 50% (active). The figure for `Cc1ccc(C(=O)NCc2ccc(-c3ccc(O)cc3)cc2)o1` is 40.6% (inactive); for `Nc1nnc(Sc2ncc([N+](=O)[O-])s2)s1` it is 102% (active); for `CSc1ccccc1OCc1cc(C(=O)N(C)Cc2ccc(F)cc2)no1` it is 15.7% (inactive). On to `O=S(=O)(CCSc1ccccn1)c1nc2ccccc2s1`, for which the inhibition was 101% (active).

In the case of `CSc1ccc(NC(=O)CN(C)Cc2ccc3c(c2)OCO3)cc1`, the inhibition is 72.3% (active). Then `COc1cc(C(=O)Nc2cc(C3CC3)nn2-c2nc(C)c(C)c(=O)[nH]2)cc(OC)c1OC`, with 100% (active). Then `O=c1ccc(-c2ccc(F)cc2)nn1Cc1ccc(C(F)(F)F)cc1`, with 20% (inactive). `O=[N+]([O-])c1c(Sc2nnnn2-c2ccccc2)nc2sccn12`: the inhibition was 99.2% (active). Then `O=C1C=CC(=O)N1c1cc(Cl)c(Cl)cc1Cl`, with 11.4% (inactive). The figure for `Cc1ccc(-c2ccc(=O)n(Cc3ccccc3)n2)cc1` is 24% (inactive); for `c1ccc(-c2nnc(SCc3nnc(-c4ccco4)o3)o2)cc1` it is 69.9% (active); for `CC(C)c1nc(Cn2ccnc2-c2ccc(C3CCCCO3)s2)no1` (centres undefined) it is -7.76% (inactive).

Turning to `CC(C)(O)C#Cc1ccc(C(=O)NCc2cnn(-c3ccc(F)cc3)c2)o1`, the inhibition was 36.3% (inactive). As for `Cc1ccc(OCc2cc(C(=O)NCc3cc4ccccc4[nH]3)no2)cc1C`, the inhibition is 24.7% (inactive).

Consider `CCc1ccc(Nc2ccc([N+](=O)[O-])c3nonc23)cc1`, for which the inhibition is 85.6% (active).

Consider `O=c1nc(/C=C/c2ccc(Br)cc2)cc(C(F)(F)F)[nH]1`, for which the inhibition is 100% (active).

As to `COc1ccc(-n2nnc3c(SCc4cccc(F)c4)ncnc32)cc1`, the inhibition is 88.2% (active).

Take `O=C(NCCC(=O)N1CCCC1)c1ccc(-c2ccc(Cl)cc2)o1`: the inhibition is 86.7% (active).

These data come from PubChem BioAssay AID1259343 (VanderVen Lab, College of Veterinary Medicine, Cornell …, 2017).
